RE007 growth inh – less growth of the S. pombe RE007 Vpr strain; S. pombe RE007 Vpr strain, BacTiter-Glo ATP luminescence, 24 h; Potency, µM (series often up to 92.2 µM), for inactives: at the top dose activity change, negative = less growth, actives largely listed as inhibitors; 360,000 tested, 0.21% active; AID 651644; active = well fitted falling curve with a large enough effect; inconclusive = small, poorly fitted or top-dose-only effect; inactive = no such curve, though single readings can be large or run the other way; note: potency is the fitted concentration of half-maximal effect; nearly all actives have a fitted effect of over 50% in size
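Fission yeast RE007 carrying one integrated HIV-1 vpr copy, seeded at OD 0.01 in PMG+AL medium with 23 nL pinned compound. Grown 24 h at 30 degrees; viability read by BacTiter-Glo luminescence after 5 min.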
HCMV inh – inhibitors of human cytomegalovirus | 410,000 tested, 4.5% active | AID 1259415 | activity change, negative = inhibition, % at 57.5 µM | HFF cells, HCMV-luciferase reporter, 72 h; hits give low values; in the data active = activity change below about -60%; inconclusive = no clear call, values can overlap the other calls; inactive = above about -39%
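Compounds were evaluated in HFFs infected with an HCMV luciferase reporter virus (MOI 1 PFU/cell). Luciferase in lysates collected 72 h post infection served as the replication measure.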
FMDV antiviral – foot and mouth disease virus antiviral activity; FMDV antiviral cell-based qHTS; Potency, µM (top dose mostly 57.9 µM), inactives show top-dose activity change, negative = inhibition, hits mostly inhibitors; 410,000 tested, 1.2% active; AID 1159524; calls by dose curve; tested in HEK293T cells; note: read-out not given here; potency is the fitted concentration of half-maximal effect; nearly all actives have a fitted effect of over 45% in size
TbPYK inhibitor – T. brucei pyruvate kinase inhibition; Q57TT1; TbPYK enzyme, Kinase-Glo Plus ATP luminescence, 45 min; Potency, µM (doses to about 76.8 µM), without a hit: top-dose activity, negative = inhibition, actives largely listed as inhibitors; 410,000 tested, 0.12% active; AID 624173; note: potency is the fitted concentration of half-maximal effect; nearly all actives have a fitted effect of over 50% in size
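T. brucei PYK with substrate was exposed to pin-transferred compounds across a concentration series, then started with 130 uM ADP (final). After 45 min at room temperature, Kinase-Glo Plus luminescence was read, normalized and curve-fitted.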
Sm TGR inh – blocks Schistosoma mansoni thioredoxin glutathione reductase; 360,000 tested, 3% active; Potency, µM (series often up to 114 µM), without a hit: at the top dose activity change, negative = inhibition, hits mostly inhibitors; purified TGR, DTNB reduction, TNB absorbance 405 nm; Q962Y6; note: potency is the fitted concentration of half-maximal effect; nearly all actives have a fitted effect of over 60% in size
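Kinetic colorimetric format: TGR-catalysed, NADPH-driven DTNB reduction monitored via TNB absorbance. Enzyme dispensed at 20 nM; compound exposure 15 min at room temperature before reaction start.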
FBPA Giardia inh – blocks Giardia fructose-bisphosphate aldolase activity; Potency, µM (titrated, usually from 59.6 µM), without a hit: at the highest dose activity, negative = inhibition, most hits filed as inhibitors; A8B2U2; 290,000 tested, 0.71% active; AID 2451; purified Giardia FBPA; note: potency is the fitted concentration of half-maximal effect; nearly all actives have a fitted effect of over 55% in size
Target sequence (A8B2U2 whole entry, looked up): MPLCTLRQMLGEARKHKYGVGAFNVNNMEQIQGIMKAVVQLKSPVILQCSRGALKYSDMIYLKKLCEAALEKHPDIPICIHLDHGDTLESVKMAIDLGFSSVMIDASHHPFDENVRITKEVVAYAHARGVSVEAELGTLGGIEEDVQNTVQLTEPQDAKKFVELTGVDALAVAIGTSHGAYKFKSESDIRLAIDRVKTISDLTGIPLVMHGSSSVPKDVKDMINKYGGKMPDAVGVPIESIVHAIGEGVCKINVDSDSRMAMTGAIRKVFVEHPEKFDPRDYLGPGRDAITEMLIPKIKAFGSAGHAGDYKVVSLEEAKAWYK
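Giardia FBPA (40 nM reagent) was preincubated 10 min at RT with compound (up to 57.5 uM final), then substrate plus GAPDH/TPI/NAD/arsenate coupling system with diaphorase/resazurin was added; resorufin fluorescence (525/598 nm) was read after 20 min.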
* = called active by the depositor; u = inconclusive; x = not tested or not shown; + = active, no number; ! = repeats disagree; [ ] = remark or other dose. Compounds with a hit are over-represented: about 7.7% of the library has one in this group of screens. Unless noted, calls come from the whole dose curve; as a rule, active = well fitted curve in the direction sought with a large enough effect; inconclusive = small, poorly fitted or top-dose-only effect, or another doubt; inactive = no such curve, though single readings can be large; an effect the other way counts as inactive or inconclusive. % is set by controls: 0 for no effect and ±100 for the full control effect.

SMILES | RE007 growth inh | HCMV inh | FMDV antiviral | TbPYK inhibitor | Sm TGR inh | FBPA Giardia inh
CC(C)[n+]1ccn(C2=C([O-])c3ccccc3C(=O)/C2=N\S(=O)(=O)c2ccccc2)c1 | 4% | -87* | u | 1% | 45µM* | u
C[N+](C)(CCOc1ccccc1)Cc1ccccc1 (tested in a mixture with another compound) | 0% | 8 | -7% | -11% | -21% | x
Cn1c(=O)[nH]c2c(cnn2C)c1=O | 0% | -98* | -11% | 1% | x | x
Cc1ccc(NC(=O)Cn2c(=O)oc3cc(S(=O)(=O)N4CCCCCC4)ccc32)cc1Cl | x | 0 | u | 6%[15.4 µM] | 15% | x
NC(=S)N/N=C1\CCOc2ccc(Cl)cc21 | -3% | -104* | -18% | -2% | 0% | -28%
COc1ccccc1NC(=O)Cn1nnc(-c2ccccc2NS(=O)(=O)c2ccccc2)n1 | 2% | -67* | u | 1% | 0% | -14%
CCCCCCC(=O)N1C/C=C\C(c2ccc(OC)cc2)N(Cc2ccc(F)cc2)C(=O)[C@H]1Cc1ccccc1 (stereo not given in full) | -22% | -93* | u | 4% | -29% | -3%
COc1ccccc1-c1cc2c(Nc3cccc(S(C)(=O)=O)c3)nccc2[nH]1 | x | -26 | x | x | x | x
COc1ccc(C)cc1NC(=O)c1cc2c(=O)n3cccc(C)c3nc2s1 | x | -6 | 4% | 2% | 1% | x
CC1(C)C(=O)C(c2ccccc2)=C2CN3C(=O)N(CCc4ccccc4)C(=O)C3(Cc3ccc(F)cc3)C=C21 (stereo not given) | x | x | x | x | x | -5%
CN(C)CC(C)(C)CNC(=S)Nc1ccc(S(=O)(=O)N2CCOCC2)cc1 | x | -76* | -8% | -4% | 2% | 2%
CC(Nc1ccccc1N1CCCCC1)C(=O)N1CCc2ccccc21 (stereo not given) | 2% | -70* | u | -2% | -24% | -6%
COc1cc(OC)cc(C(=O)NC(=S)Nc2ccc(Cl)c(C(=O)O)c2)c1 | -3% | 21 | -13% | 3% | 22µM* | -18%
O=C(COc1ccc(Cl)cc1)NCC(c1ccco1)S(=O)(=O)c1ccc(Cl)cc1 (stereo not given) | x | 10 | -18% | -18% | 28µM* | x
CCn1c(=O)cc(OCC(=O)N2CCN(c3cccc(C)c3C)CC2)c2ccccc21 | x | 13 | 20µM* | 2% | -15% | x
Cc1cc(C(=O)COc2ccc(-c3nnco3)cc2)c(C)n1Cc1ccccc1 | -4% | -70* | u | -7% | u | -5%
CCOC(=O)c1c(NC(C)=O)sc2c(O)c(Br)cc(Br)c12 | -10% | u | -8% | -17% | 40µM* | u
O=C(Nc1nc(-c2ccccn2)cs1)c1cccc(S(=O)(=O)N2CCOCC2)c1 | 3% | 0 | -14% | -11% | u | x
CN1CCN(c2ncc3nc(-c4ccccc4)c(=O)n(C4CC4)c3n2)CC1 | x | x | -7% | x | x | -4%
COc1ccc(C2CC2/C(=N/OC(=O)c2cccs2)c2ccccc2)cc1 (stereo not given) | 1% | -5 | 24% | 0% | -5% | -1%
CC(C)c1c(O)ccc2c1CCC1[C@@](C)(C=O)CCC[C@@]21C (stereo not given in full) | x | x | -23% | x | x | -16%
CCc1ccc(NC(=O)c2sc3nc(C)cc(C)c3c2NC(=O)c2ccccc2)cc1 | x | 1 | 3% | 3% | 1% | x
O=C(C1=C(O)C(=O)N(CCN2CCOCC2)C1c1ccc(Br)cc1)c1cc2ccccc2o1 (stereo not given) | 4% | 20 | -17% | 4% | 32µM* | x
O=C(CN1Cc2ccccc2OC(c2ccccc2)C1)NCc1cccnc1 (stereo not given) | x | x | 54% | x | x | x
CCOC(=O)/C(C(C)=O)=C1/OC(=O)c2ccccc21 | 5% | -32 | x | 0% | 11µM* | 4%
SMILES | RE007 growth inh | HCMV inh | FMDV antiviral | TbPYK inhibitor | Sm TGR inh | FBPA Giardia inh
Nc1ccc2c(c1)oc1ccccc12 | u | 113 | 42% | 6% | 4% | 0%
Cc1noc(C)c1S(=O)(=O)N(C)C[C@@H]1OCc2cnnn2CCCC(=O)N([C@@H](C)CO)C[C@@H]1C | x | -10 | x | x | x | x
CCOC(=O)N1CCN(C(=O)C2CCN(Cc3ccc(O)c(OCC)c3)CC2)CC1 | -7% | -25 | -16% | -13% | 32µM* | u
Cc1cc(NC(=O)c2cccn2-c2nnc(N3CCCCC3)s2)ccc1Br | x | 0 | -2% | -13%[15.4 µM] | 15% | x
Cc1cc(F)ccc1NC(=O)Cn1nc(N2CCN(c3ccccc3)CC2)ccc1=O | x | -26 | -19% | 1% | -14% | x
COc1ccc(OC)c(Nc2cc(C)nc3ccccc23)c1 | 8% | 8 | u | -9% | 2% | 1%
O=C(N/N=C/c1ccccn1)c1cc(-c2ccncc2)nc2ccccc12 | 9% | -25 | -18% | 2% | -3% | -2%
O=C1C2C3C=CC(C4CC34)C2C(=O)N1Cc1ccccc1 (stereo not given) | -6% | u | -11% | -5% | 32% | 9%
Cc1cc(Nc2c(C)n(C)n(-c3ccccc3)c2=O)n2c(nc3cc(F)c(F)cc32)c1C#N | -5% | x | -9% | -16% | 8.9µM* | -23%
CC(=O)Nc1ccc(Oc2cc(C#N)c(C#N)cc2N2CCCCCC2)cc1 | 13% | u | 18µM* | -3% | -3% | 17%
CCN1CCN(c2cc(C)c3cc(NC(=S)N4CCOCC4)ccc3n2)CC1 | -11% | -27 | 30% | 22% | 3% | -10%
O=C(CC(Nc1ccc(F)cc1)C(=O)OCC(=O)c1cccs1)c1ccccc1 (stereo not given) | u | 47 | 59% | 4% | 8.9µM* | -1%
CC1Cc2ccccc2N1C(=S)Nc1cccc(S(=O)(=O)N(C)C)c1 (stereo not given) | -19% | -16 | -20% | -4% | 50µM* | -18%
O=C(/C=C/c1ccco1)Nc1nc(-c2ccccc2)cs1 | -25% | -10 | 21% | -1% | -27% | -10%
N#Cc1ccc(OCC(=O)N[C@@H](Cc2ccccc2)c2nc3ccccc3[nH]2)cc1 | x | -1 | x | x | x | x
O=C(C1=C[C@H](c2csc3ccccc23)C[C@H](OCCCCO)O1)N1CCOCC1 | -4% | 28 | 3% | -6% | u | 3%
COc1ccc(S(=O)(=O)Cc2ccc(C(=O)N3CCCC3)o2)cc1 | -7% | -7 | 0% | -6% | 45µM* | -8%
CCOC(=O)c1c(S(=O)(=O)N2CCCC(C(=O)Nc3cccc(Cl)c3)C2)c(C)n(C)c1C (stereo not given) | x | 14 | -10% | 0% | 2% | x
Cc1ccc(C(=O)NC(=S)Nc2ccc(CN3CCCCC3)cc2)c(C)c1 | -6% | u | -16% | -2% | x | 3%
CN(C)c1ccc2nc3ccc(=[N+](C)C)cc-3sc2c1 | u | -104* | -2% | u | u | u
O=C1CC(c2ccc(Cl)cc2)CC(=O)C1CS(=O)(=O)c1ccccc1 (stereo not given) | 17% | -18 | u | -13% | 0.63µM* | u

Screening results as filed in PubChem BioAssay.
